PubChem BioAssay (NCI)
This is part of a sample that, as a whole, favours compounds with a hit. Of some 79,000 tested, about 15% had one in any assay. Activity calls are given as the source filed them. No stated cut-off is given here; in the data, active means growth inhibition above about 70%; inactive means the rest.

How the values were obtained:
[1] = NCI Yeast Anticancer Drug Screen. Data for the rad52 strain (AID 147);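 further: 0% = growth of vehicle-treated control cultures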; conditions: S. cerevisiae rad52 mutant growth inhibition, hits give high values
In short: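 Compounds are applied to a genetically defined yeast strain lacking normal DNA damage repair, and inhibition of growth is expressed relative to cultures given vehicle only.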

[2] = NCI Yeast Anticancer Drug Screen. Data for the wt1 strain (AID 149);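 further: 0% = growth of vehicle-treated wt1 cultures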; conditions: S. cerevisiae wt1 strain (SPY 50644) growth inhibition, hits give high values
In short: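 Compounds are added to wt1 yeast cultures. Growth is then measured. Inhibition is expressed relative to vehicle-treated controls.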

[3] = NCI Yeast Anticancer Drug Screen. Data for the rad50EPP+ strain (AID 151);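 further: 0% = growth of vehicle-treated control cultures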; conditions: S. cerevisiae rad50 mutant strain, hits give high values
In short: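 Compounds were applied to the rad50EPP+ yeast strain, which bears a defined DNA repair alteration, and growth inhibition was determined relative to vehicle-treated cultures.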

[4] = NCI Yeast Anticancer Drug Screen. Data for the rad50 strain (AID 155);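 further: 0% = growth of vehicle-only cultures of the same strain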; conditions: S. cerevisiae rad50 strain growth inhibition, hits give high values
In short: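 Inhibition values express reduced yeast growth in compound-treated cultures relative to vehicle-treated controls.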

[5] = NCI Yeast Anticancer Drug Screen. Data for the mec2-1 strain (AID 157); conditions: S. cerevisiae mec2-1 strain, hits give high values
In short: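 Strain: mec2-1 (DNA repair/cell cycle alteration). Compound exposure, then growth measured; inhibition expressed relative to vehicle.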

[6] = NCI Yeast Anticancer Drug Screen. Data for the rad14 strain (AID 159);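 further: 0% = growth of vehicle-treated control cultures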; conditions: S. cerevisiae rad14 strain growth inhibition, hits give high values
In short: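 A mutant yeast strain defective in DNA damage repair is treated with compound; inhibition of its growth is scored against untreated, vehicle-exposed cultures.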

[7] = NCI Yeast Anticancer Drug Screen. Data for the sgs1 mgt1 strain (AID 161);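 further: 0% = growth of cultures given vehicle only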; conditions: S. cerevisiae sgs1 mgt1 strain, hits give high values
In short: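 Mutant yeast exposed to compound; growth scored against vehicle-only wells.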

[8] = NCI Yeast Anticancer Drug Screen. Data for the CLN2oe strain (AID 163);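 further: 0% = growth of vehicle-only control cultures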; conditions: S. cerevisiae CLN2oe strain, hits give high values
In short: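 Growth of a genetically modified yeast strain is measured after compound exposure and compared with cultures given vehicle alone.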

[9] = NCI Yeast Anticancer Drug Screen. Data for the cln2 rad14 strain (AID 165);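 further: 0% = growth equal to vehicle treated cultures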; conditions: S. cerevisiae cln2 rad14 strain, hits give high values
In short: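 Compounds are applied to the cln2 rad14 yeast strain, and growth is then compared with that of vehicle-treated cultures to give inhibition.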

[10] = NCI Yeast Anticancer Drug Screen. Data for the bub3 strain (AID 167); conditions: S. cerevisiae bub3 mutant strain, hits give high values
In short: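 Steps: expose the mutant yeast strain to compound; grow alongside vehicle-treated cultures; measure growth; express inhibition against the vehicle cultures.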

[11] = NCI Yeast Anticancer Drug Screen. Data for the wt2 strain (AID 169);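 further: 0% = growth of vehicle-treated yeast cultures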; conditions: S. cerevisiae wt2 strain growth inhibition, hits give high values
In short: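 This strain belongs to a panel of yeast strains with defined genetic alterations in DNA damage repair or cell cycle control. Compounds are applied, and growth inhibition is measured against vehicle-treated cultures.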

[12] = NCI Yeast Anticancer Drug Screen. Data for the mlh1 strain (AID 171);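 further: 0% = growth of vehicle-treated control cultures of the same strain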; conditions: S. cerevisiae mlh1 strain growth inhibition, hits give high values
In short: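 Growth of the mutant yeast strain after compound exposure, expressed as inhibition relative to vehicle-only controls.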

[13] = NCI Yeast Anticancer Drug Screen. Data for the sgs1 strain (AID 173);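 further: 0% = growth of vehicle-only control cultures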; conditions: S. cerevisiae sgs1 mutant, hits give high values
In short: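 Growth of a yeast strain bearing a defined genetic alteration is measured after compound treatment. Inhibition is expressed relative to vehicle-only controls.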

[14] = NCI Yeast Anticancer Drug Screen. Data for the mlh1 rad18 strain (AID 175); conditions: S. cerevisiae mlh1 rad18 strain growth inhibition, hits give high values
In short: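 Read-out is yeast growth inhibition, calculated against vehicle-only controls. The compound was applied to a strain engineered with DNA damage repair alterations.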

[15] = NCI Yeast Anticancer Drug Screen. Data for the rad18 strain (AID 177); conditions: S. cerevisiae rad18 mutant growth inhibition, hits give high values
In short: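 Growth of the mutant yeast strain after compound exposure, normalised to vehicle-only cultures.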

[16] = at 5.0 µM (retest, dose inferred, filed as 0.5)
[17] = at 50.0 µM (retest, dose inferred, filed as 5.0)

Measured: growth inhibition

[N-]=[N+]=NC(c1ccccc1)(c1ccccc1)c1ccccc1
active: [1]; at 100.0 µM 94% | [2]; at 100.0 µM 88% | [4]; [16] 100% | [4]; [17] 98% | [4]; at 50.0 µM 85% | [4]; at 100.0 µM 92% | [5]; [16] 99% | [5]; [17] 98% | [5]; at 50.0 µM 80.8% | [5]; at 100.0 µM 95% | [6]; at 100.0 µM 94% | [7]; [17] 84% | [7]; at 50.0 µM 87.7% | [8]; at 100.0 µM 78% | [9]; [17] 89% | [9]; at 50.0 µM 80.5% | [10]; [17] 79% | [10]; at 50.0 µM 87.8% | [10]; at 100.0 µM 86% | [11]; at 100.0 µM 89% | [12]; at 100.0 µM 91% | [13]; at 100.0 µM 87% | [14]; [16] 100% | [14]; [17] 99% | [14]; at 50.0 µM 84.1% | [15]; at 100.0 µM 87%
inactive: [1]; at 1.2 µM 8% | [1]; at 3.7 µM 6% | [1]; at 11.0 µM 9% | [1]; at 33.0 µM 29% | [2]; at 1.2 µM 15% | [2]; at 3.7 µM 12% | [2]; at 11.0 µM -6% | [2]; at 33.0 µM 32% | [3]; at 1.2 µM 9% | [3]; at 3.7 µM 15% | [3]; at 11.0 µM 11% | [3]; at 33.0 µM 21% | [3]; at 100.0 µM 28% | [4]; at 1.2 µM 14% | [4]; at 3.7 µM 22% | [4]; at 11.0 µM 6% | [4]; at 33.0 µM 40% | [5]; at 1.2 µM 12% | [5]; at 3.7 µM 11% | [5]; at 11.0 µM 13% | [5]; at 33.0 µM 32% | [6]; at 1.2 µM -9% | [6]; at 3.7 µM 1% | [6]; at 11.0 µM -4% | [6]; at 33.0 µM 24% | [7]; [16] -4% | [8]; at 1.2 µM 29% | [8]; at 3.7 µM 23% | [8]; at 11.0 µM 20% | [8]; at 33.0 µM 26% | [9]; [16] 17% | [10]; at 1.2 µM 3% | [10]; at 3.7 µM -17% | [10]; [16] 12% | [10]; at 11.0 µM -16% | [10]; at 33.0 µM 27% | [11]; at 1.2 µM -14% | [11]; at 3.7 µM -9% | [11]; at 11.0 µM -11% | [11]; at 33.0 µM 16% | [12]; at 1.2 µM 6% | [12]; at 3.7 µM 10% | [12]; at 11.0 µM 13% | [12]; at 33.0 µM 42% | [13]; at 1.2 µM 0% | [13]; at 3.7 µM -15% | [13]; at 11.0 µM -8% | [13]; at 33.0 µM 66% | [15]; at 1.2 µM 10% | [15]; at 3.7 µM 6% | [15]; at 11.0 µM 14% | [15]; at 33.0 µM 37%

Nc1cc(S(N)(=O)=O)ccc1SSc1ccc(S(N)(=O)=O)cc1N
inactive: [1]; at 1.2 µM 1% | [1]; at 3.7 µM 10% | [1]; at 11.0 µM 21% | [1]; at 33.0 µM 50% | [2]; at 1.2 µM 1% | [2]; at 3.7 µM -2% | [2]; at 11.0 µM 0% | [2]; at 33.0 µM 12% | [2]; at 100.0 µM 51% | [3]; at 1.2 µM -2% | [3]; at 3.7 µM 2% | [3]; at 11.0 µM 19% | [4]; at 1.2 µM 5% | [4]; at 3.7 µM 8% | [4]; [16] 13% | [4]; at 11.0 µM 22% | [4]; at 33.0 µM 33% | [4]; [17] 52% | [5]; at 1.2 µM 1% | [5]; at 3.7 µM 5% | [5]; [16] 9% | [5]; at 11.0 µM 12% | [5]; at 33.0 µM 29% | [5]; [17] 10% | [5]; at 50.0 µM 41.1% | [5]; at 100.0 µM 63% | [6]; at 1.2 µM 1% | [6]; at 3.7 µM -7% | [6]; at 11.0 µM 3% | [6]; at 33.0 µM 12% | [7]; [16] -7% | [7]; [17] 55% | [7]; at 50.0 µM 56.6% | [8]; at 1.2 µM 1% | [8]; at 3.7 µM -1% | [8]; at 11.0 µM 2% | [8]; at 33.0 µM 13% | [8]; at 100.0 µM 49% | [9]; [16] 16% | [9]; [17] 0% | [9]; at 50.0 µM 21.7% | [10]; at 1.2 µM -1% | [10]; at 3.7 µM 3% | [10]; [16] -21% | [10]; at 11.0 µM 9% | [10]; at 33.0 µM 21% | [10]; [17] 12% | [10]; at 50.0 µM 62.3% | [10]; at 100.0 µM 67% | [11]; at 1.2 µM -1% | [11]; at 3.7 µM -1% | [11]; at 11.0 µM 4% | [11]; at 33.0 µM 27% | [11]; at 100.0 µM 54% | [12]; at 1.2 µM 4% | [12]; at 3.7 µM 4% | [12]; at 11.0 µM 12% | [12]; at 33.0 µM 28% | [13]; at 1.2 µM 2% | [13]; at 3.7 µM 9% | [13]; at 11.0 µM 26% | [13]; at 33.0 µM 53% | [14]; [16] 5% | [14]; [17] 31% | [15]; at 1.2 µM -14% | [15]; at 3.7 µM 7% | [15]; at 11.0 µM 28% | [15]; at 33.0 µM 52%
active: [1]; at 100.0 µM 81% | [3]; at 33.0 µM 79% | [3]; at 100.0 µM 93% | [4]; at 50.0 µM 71.6% | [4]; at 100.0 µM 71% | [6]; at 100.0 µM 89% | [12]; at 100.0 µM 75% | [13]; at 100.0 µM 82% | [14]; at 50.0 µM 73% | [15]; at 100.0 µM 78%
